Measurements reported in the supplement of paper PMC10849652.
The full data set covers some 8,800 targets. This sample favours those with a hit. About 0.5% of all pairs of compound and target were hits.

Each target was assayed with Cc1cn(-c2cc(NC(=O)c3ccc(C)c(Nc4nccc(-c5cccnc5)n4)c3)cc(C(F)(F)F)c2)cn1 [nilotinib] (assay: log2 fold change, soluble protein after heating vs DMSO (PISA); higher = thermal stabilisation; K562 lysate, 10 uM; active = over 0.2 and 3.5 SD of the protein, either way, in both replicates (recomputed)).
In short: (§1)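 Thermal stability, expressed as log-two fold change relative to solvent controls, is given from duplicates. Crude K562 extract in PBS pH 7.4 with 1 mM MgCl2, at 1 mg/mL protein, was treated with 10 μM compound for 30 min and heated in aliquots for 3 min across 48°C-58°C. After pooling, adjustment to 0.5% NP-40 at 4°C and centrifugation at 21,000xg for 90 min, supernatant protein was measured by TMTpro 16plex LC-MS/MS with channel sums equalised.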

Chain of UniProt Q9HAD4 (Q9HAD4 whole entry, looked up): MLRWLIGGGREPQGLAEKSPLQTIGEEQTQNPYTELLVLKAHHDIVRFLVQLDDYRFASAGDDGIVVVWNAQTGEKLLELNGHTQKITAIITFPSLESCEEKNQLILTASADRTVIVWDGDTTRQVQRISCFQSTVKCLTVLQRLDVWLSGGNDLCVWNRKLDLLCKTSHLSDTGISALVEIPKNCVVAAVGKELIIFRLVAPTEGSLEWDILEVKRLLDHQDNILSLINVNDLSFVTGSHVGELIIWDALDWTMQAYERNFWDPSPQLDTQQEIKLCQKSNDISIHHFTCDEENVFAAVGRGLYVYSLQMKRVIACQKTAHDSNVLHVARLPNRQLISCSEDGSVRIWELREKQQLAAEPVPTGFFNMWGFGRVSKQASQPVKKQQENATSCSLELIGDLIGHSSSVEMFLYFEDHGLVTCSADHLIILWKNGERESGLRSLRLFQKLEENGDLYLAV
Chain of UniProt P15498 (P15498 whole entry, looked up): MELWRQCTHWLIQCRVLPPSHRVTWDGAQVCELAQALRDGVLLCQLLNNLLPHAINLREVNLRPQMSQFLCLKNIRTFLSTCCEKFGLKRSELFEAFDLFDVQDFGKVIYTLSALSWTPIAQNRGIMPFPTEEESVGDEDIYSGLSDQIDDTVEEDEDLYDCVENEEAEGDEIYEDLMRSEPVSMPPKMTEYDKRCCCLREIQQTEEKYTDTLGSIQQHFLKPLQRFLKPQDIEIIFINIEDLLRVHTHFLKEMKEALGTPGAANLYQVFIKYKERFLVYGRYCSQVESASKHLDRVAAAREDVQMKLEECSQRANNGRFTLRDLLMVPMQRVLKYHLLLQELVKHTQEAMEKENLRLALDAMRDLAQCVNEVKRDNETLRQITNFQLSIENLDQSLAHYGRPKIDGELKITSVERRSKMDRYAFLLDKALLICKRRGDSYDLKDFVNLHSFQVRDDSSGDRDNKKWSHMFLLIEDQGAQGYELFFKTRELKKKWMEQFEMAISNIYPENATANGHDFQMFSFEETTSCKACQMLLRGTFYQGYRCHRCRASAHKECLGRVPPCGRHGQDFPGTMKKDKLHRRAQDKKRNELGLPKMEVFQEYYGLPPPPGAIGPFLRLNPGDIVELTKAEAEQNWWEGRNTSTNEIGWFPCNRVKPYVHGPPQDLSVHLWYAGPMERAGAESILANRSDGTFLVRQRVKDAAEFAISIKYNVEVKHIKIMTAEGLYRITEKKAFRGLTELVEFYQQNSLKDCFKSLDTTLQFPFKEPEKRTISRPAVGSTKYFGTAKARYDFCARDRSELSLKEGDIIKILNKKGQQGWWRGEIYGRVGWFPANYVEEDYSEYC
Chain of UniProt Q9UNX4 (Q9UNX4 whole entry, looked up): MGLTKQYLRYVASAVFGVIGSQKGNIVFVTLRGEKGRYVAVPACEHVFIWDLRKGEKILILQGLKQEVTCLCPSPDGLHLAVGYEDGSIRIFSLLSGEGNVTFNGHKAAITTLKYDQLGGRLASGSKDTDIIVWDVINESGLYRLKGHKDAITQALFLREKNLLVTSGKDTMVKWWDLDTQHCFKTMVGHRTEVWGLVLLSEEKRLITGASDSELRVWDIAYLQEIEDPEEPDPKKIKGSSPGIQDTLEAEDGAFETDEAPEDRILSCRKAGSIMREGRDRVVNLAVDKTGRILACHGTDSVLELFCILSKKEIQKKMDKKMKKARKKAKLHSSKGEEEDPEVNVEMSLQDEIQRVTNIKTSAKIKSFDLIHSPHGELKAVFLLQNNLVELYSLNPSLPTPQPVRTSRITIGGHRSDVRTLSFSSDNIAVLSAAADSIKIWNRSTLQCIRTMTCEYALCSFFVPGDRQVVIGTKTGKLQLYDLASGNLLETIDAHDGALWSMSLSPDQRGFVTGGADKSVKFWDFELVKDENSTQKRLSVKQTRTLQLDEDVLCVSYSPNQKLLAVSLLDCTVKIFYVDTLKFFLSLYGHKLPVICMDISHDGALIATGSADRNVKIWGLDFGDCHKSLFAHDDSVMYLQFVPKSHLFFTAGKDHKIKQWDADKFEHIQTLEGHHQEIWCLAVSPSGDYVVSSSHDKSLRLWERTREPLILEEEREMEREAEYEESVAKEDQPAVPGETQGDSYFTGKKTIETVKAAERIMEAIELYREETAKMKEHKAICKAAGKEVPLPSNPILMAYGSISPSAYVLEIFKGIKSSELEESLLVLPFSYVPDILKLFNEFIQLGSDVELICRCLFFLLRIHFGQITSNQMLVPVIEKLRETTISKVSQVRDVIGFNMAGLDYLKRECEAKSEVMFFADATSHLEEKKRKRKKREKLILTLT
Chain of UniProt Q9UKW4 (Q9UKW4 whole entry, looked up): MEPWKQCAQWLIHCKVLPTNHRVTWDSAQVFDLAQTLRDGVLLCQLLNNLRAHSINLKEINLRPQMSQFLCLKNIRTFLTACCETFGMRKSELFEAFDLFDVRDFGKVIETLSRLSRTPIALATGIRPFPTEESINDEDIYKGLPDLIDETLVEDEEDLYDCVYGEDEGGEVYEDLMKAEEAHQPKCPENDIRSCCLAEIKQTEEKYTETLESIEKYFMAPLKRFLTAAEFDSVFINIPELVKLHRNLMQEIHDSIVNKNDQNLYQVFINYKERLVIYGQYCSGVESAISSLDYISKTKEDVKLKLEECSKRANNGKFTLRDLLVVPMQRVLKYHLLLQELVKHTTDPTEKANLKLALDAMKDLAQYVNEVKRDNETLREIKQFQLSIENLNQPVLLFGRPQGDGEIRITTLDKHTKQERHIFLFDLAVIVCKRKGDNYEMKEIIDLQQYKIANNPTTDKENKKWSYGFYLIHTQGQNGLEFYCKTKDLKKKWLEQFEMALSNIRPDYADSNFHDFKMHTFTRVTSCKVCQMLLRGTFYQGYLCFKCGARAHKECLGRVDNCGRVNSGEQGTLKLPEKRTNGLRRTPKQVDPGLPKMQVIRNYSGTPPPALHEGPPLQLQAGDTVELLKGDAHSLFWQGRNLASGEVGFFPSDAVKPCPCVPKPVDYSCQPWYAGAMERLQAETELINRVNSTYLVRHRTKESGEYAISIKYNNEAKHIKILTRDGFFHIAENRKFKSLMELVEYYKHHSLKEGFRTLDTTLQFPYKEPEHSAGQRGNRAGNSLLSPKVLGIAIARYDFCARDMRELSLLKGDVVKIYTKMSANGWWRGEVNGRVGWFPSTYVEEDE
Chain of UniProt Q14191 (Q14191 whole entry, looked up): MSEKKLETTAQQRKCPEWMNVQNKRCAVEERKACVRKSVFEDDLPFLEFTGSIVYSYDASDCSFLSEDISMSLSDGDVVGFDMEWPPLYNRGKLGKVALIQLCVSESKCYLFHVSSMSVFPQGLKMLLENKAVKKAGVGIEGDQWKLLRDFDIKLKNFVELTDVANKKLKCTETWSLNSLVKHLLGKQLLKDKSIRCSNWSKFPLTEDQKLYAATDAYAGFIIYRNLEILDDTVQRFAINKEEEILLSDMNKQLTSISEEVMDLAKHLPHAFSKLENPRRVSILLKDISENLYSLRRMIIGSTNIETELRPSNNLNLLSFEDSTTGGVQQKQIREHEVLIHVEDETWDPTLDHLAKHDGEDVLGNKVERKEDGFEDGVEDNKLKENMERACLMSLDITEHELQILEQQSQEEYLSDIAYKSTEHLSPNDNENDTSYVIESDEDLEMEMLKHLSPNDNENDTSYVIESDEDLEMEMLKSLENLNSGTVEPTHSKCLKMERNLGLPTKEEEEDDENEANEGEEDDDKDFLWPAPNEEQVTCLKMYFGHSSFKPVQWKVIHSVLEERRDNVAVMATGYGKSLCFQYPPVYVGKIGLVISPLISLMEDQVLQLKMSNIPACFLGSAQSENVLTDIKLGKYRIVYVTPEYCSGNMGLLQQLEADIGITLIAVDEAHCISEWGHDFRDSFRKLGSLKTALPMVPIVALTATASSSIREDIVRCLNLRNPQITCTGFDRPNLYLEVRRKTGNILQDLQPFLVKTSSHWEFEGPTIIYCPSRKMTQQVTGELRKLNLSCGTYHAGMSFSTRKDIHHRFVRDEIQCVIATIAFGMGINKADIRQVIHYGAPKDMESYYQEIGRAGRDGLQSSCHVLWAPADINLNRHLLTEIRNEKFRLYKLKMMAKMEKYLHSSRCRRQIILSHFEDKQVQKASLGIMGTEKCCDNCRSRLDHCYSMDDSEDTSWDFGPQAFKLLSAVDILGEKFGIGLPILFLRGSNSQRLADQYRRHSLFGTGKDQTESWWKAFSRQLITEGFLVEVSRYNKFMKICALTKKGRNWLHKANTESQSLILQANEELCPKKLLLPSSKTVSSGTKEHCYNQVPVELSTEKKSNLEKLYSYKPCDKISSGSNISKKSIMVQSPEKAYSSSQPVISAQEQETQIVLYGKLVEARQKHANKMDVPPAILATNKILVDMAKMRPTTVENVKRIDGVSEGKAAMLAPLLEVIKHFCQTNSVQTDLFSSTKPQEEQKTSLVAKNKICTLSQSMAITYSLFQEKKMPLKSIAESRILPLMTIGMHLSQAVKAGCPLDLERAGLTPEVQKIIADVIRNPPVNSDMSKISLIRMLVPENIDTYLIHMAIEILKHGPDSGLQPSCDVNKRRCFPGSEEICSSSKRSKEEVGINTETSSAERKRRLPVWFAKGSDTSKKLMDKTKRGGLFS
Chain of UniProt Q9NUE0 (Q9NUE0 whole entry, looked up): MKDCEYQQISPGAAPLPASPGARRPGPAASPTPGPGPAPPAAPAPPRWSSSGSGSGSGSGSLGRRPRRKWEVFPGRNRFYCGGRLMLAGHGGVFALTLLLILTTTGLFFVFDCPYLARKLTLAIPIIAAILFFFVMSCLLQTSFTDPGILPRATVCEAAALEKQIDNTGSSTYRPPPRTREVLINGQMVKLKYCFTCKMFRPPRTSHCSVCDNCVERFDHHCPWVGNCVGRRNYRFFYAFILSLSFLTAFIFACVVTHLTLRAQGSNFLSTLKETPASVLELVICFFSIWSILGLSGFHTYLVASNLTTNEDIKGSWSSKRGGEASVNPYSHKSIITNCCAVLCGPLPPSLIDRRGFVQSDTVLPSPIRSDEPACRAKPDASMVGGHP

log2 fold change, inactive:
XAB2 (UniProt Q9HCS7) 0.032
VAV3 isoform 4 (UniProt Q9UKW4) 0.155
WDR3 (UniProt Q9UNX4) 0.055
VAV1 (UniProt P15498) 0.022
WRN (UniProt Q14191) -0.027
WDR41 (UniProt Q9HAD4) -0.012
YLPM1 (UniProt P49750) -0.023

What follows are targets tested with Cc1nc(Nc2n[nH]c3c2CN(C(=O)N[C@H](CN(C)C)c2ccccc2)C3(C)C)c2sccc2n1 in the same assay as above.
In short: as §1

log2 fold change, inactive:
ZDHHC17 (UniProt Q8IUH5) 0.039
VPS72 (UniProt Q15906) 0.032
ZNF609 (UniProt O15014) -0.023
UQCRC2 (UniProt P22695) -0.028
UPF3B (UniProt Q9BZI7) 0.012
VRK2 (UniProt Q86Y07) 0.219
ZNF598 isoform 3 (UniProt Q86UK7) -0.022
ZMYM1 (UniProt Q5SVZ6) -0.036
VARS (UniProt P26640) -0.004
VAC14 (UniProt Q08AM6) 0.018
VASP (UniProt P50552) -0.002
ZHX1 (UniProt Q9UKY1) -0.012
VPS54 (UniProt Q9P1Q0) -0.041
WDR91 (UniProt A4D1P6) -0.025
ZBTB40 (UniProt Q9NUA8) 0.29
YES1 (UniProt P07947) 0.008
WDR77 (UniProt Q9BQA1) 0.028
ZDHHC18 (UniProt Q9NUE0) -0.329
ZC2HC1A (UniProt Q96GY0) 0.005
VPS35L (UniProt Q7Z3J2) -0.006
VPS11 (UniProt Q9H270) -0.008
VPS13C (UniProt Q709C8) 0.043
ZMYM4 (UniProt Q5VZL5) 0.003
USP10 isoform 2 (UniProt Q14694) 0.013
XAB2 (UniProt Q9HCS7) -0.002
VAV3 isoform 4 (UniProt Q9UKW4) -0.028
WDR3 (UniProt Q9UNX4) 0.001
VAV1 (UniProt P15498) -0.031
WRN (UniProt Q14191) -0.018
WDR41 (UniProt Q9HAD4) -0.023
YLPM1 (UniProt P49750) -0.192
